Measured values as given in PubChem BioAssay AID1159580 (chemical genetic matrix, 2015).
Several values for one entry are separate records, joined by “and”; a condition that tells them apart may be missing. Equal values may be shown once. Among all 5,500 compounds or so, about 2,000 (36%) were called active. Another 18% or so got no clear call; they are omitted. No stated cut-off is given here; in the data, active means normalized growth mostly below about 0.91 (no sharp cut-off); inconclusive means no clear call, values can overlap the other calls; inactive means mostly above about 0.92. Some of the results follow.

Assay: chemical genetic growth profiling, strain panel (AID 1159580);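 further: tested at 20 µM; growth read once vehicle control cultures reached saturation at 30 °C; 1 = growth at the plate median or of vehicle wells; lower values mean less growth of the strain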
Settings: growth OD

Measured: normalized growth

NCC(CC(=O)O)c1ccc(Cl)cc1 (stereo not drawn)
inactive: S. cerevisiae deletion strains, locus YJR075W, strain HOC1, active compounds read low 0.991 | S. cerevisiae deletion strains, locus YKL009W, strain mrt4, active compounds read low 0.968 | S. cerevisiae deletion strains, locus YKL068W, active compounds read low 1.01 | S. cerevisiae deletion strains, locus YKL085W, strain MDH1 (second series), active compounds read low 0.991 | S. cerevisiae deletion strains, locus YKL085W, strain MDH1, active compounds read low 0.991 | S. cerevisiae deletion strains, locus YKL160W, strain elf1, active compounds read low 1.01 | S. cerevisiae deletion strains, locus YKR001C, strain vps1, active compounds read low 0.974 | S. cerevisiae deletion strains, locus YKR026C, strain gcn3, active compounds read low 0.995 | S. cerevisiae deletion strains, locus YKR091W, strain srl3, active compounds read low 1 | S. cerevisiae deletion strains, locus YLL001W, strain dnm1, active compounds read low 1.03 | S. cerevisiae deletion strains, locus YLL026W, active compounds read low 1.01 | S. cerevisiae deletion strains, locus YLL041C, strain sdh2, active compounds read low 0.993 | S. cerevisiae deletion strains, locus YLR027C, strain aat2, active compounds read low 1.01 | S. cerevisiae deletion strains, locus YLR039C, strain RIC1, active compounds read low 1.07 | S. cerevisiae deletion strains, locus YLR058C, strain SHM2, active compounds read low 1.02 | S. cerevisiae deletion strains, locus YLR102C, strain apc9, active compounds read low 0.985 | S. cerevisiae deletion strains, locus YLR113W, strain HOG1, active compounds read low 1.05 | S. cerevisiae deletion strains, locus YLR221C, strain rsa3, active compounds read low 0.976 | S. cerevisiae deletion strains, locus YLR258W, strain gsy2, active compounds read low 0.984 | S. cerevisiae deletion strains, locus YLR262C, strain YPT6 (second series), active compounds read low 0.995 | S. cerevisiae deletion strains, locus YLR262C, strain YPT6, active compounds read low 1.08 | S. cerevisiae deletion strains, locus YLR268W, strain sec22, active compounds read low 1.02 | S. cerevisiae deletion strains, locus YLR320W, strain mms22, active compounds read low 0.968 | S. cerevisiae deletion strains, locus YLR330W, strain CHS5, active compounds read low 1.02 | S. cerevisiae deletion strains, locus YLR342W, strain FKS1 (second series), active compounds read low 1.03 | S. cerevisiae deletion strains, locus YLR342W, strain FKS1, active compounds read low 1.03 | S. cerevisiae deletion strains, locus YLR357W, strain rsc2, active compounds read low 1 | S. cerevisiae deletion strains, locus YLR370C, strain arc18, active compounds read low 0.997 | S. cerevisiae deletion strains, locus YLR371W, strain rom2, active compounds read low 0.985 | S. cerevisiae deletion strains, locus YLR384C, strain iki3, active compounds read low 1.01 | S. cerevisiae deletion strains, locus YLR418C, strain cdc73, active compounds read low 0.979 | S. cerevisiae deletion strains, locus YML016C, strain PPZ1, active compounds read low 1.02 | S. cerevisiae deletion strains, locus YML032C, strain rad52, active compounds read low 0.987 | S. cerevisiae deletion strains, locus YML120C, strain ndi1, active compounds read low 0.999 | S. cerevisiae deletion strains, locus YML124C, strain tub3, active compounds read low 0.983 | S. cerevisiae deletion strains, locus YMR058W, strain fet3, active compounds read low 1.02 | S. cerevisiae deletion strains, locus YMR078C, strain ctf18, active compounds read low 0.99 | S. cerevisiae deletion strains, locus YMR125W, strain sto1, active compounds read low 0.97 | S. cerevisiae deletion strains, locus YMR129W, active compounds read low 0.999 | S. cerevisiae deletion strains, locus YMR205C, strain PFK2, active compounds read low 1.01 | S. cerevisiae deletion strains, locus YMR223W, strain ubp8, active compounds read low 1 | S. cerevisiae deletion strains, locus YMR231W, strain pep5, active compounds read low 1.01 | S. cerevisiae deletion strains, locus YMR263W, strain SAP30, active compounds read low 1.01 | S. cerevisiae deletion strains, locus YMR307W, strain GAS1, active compounds read low 1.1 | S. cerevisiae deletion strains, locus YNL067W, strain RPL9B, active compounds read low 1 | S. cerevisiae deletion strains, locus YNL071W, strain lat1, active compounds read low 0.991 | S. cerevisiae deletion strains, locus YNL128W, strain TEP1, active compounds read low 1.01 | S. cerevisiae deletion strains, locus YNL153C, strain GIM3, active compounds read low 1.01 | S. cerevisiae deletion strains, locus YNL175C, strain NOP13, active compounds read low 0.977 | S. cerevisiae deletion strains, locus YNL183C, strain NPR1, active compounds read low 0.993 | S. cerevisiae deletion strains, locus YNL197C, strain WHI3, active compounds read low 1.04 | S. cerevisiae deletion strains, locus YNL209W, strain ssb2, active compounds read low 0.997 | S. cerevisiae deletion strains, locus YNL224C, strain SQS1, active compounds read low 0.993 | S. cerevisiae deletion strains, locus YNL233W, strain BNI4, active compounds read low 1.01 | S. cerevisiae deletion strains, locus YNL248C, strain rpa49, active compounds read low 0.961 | S. cerevisiae deletion strains, locus YNL250W, strain rad50, active compounds read low 0.986 | S. cerevisiae deletion strains, locus YNL271C, strain bni1, active compounds read low 0.987 | S. cerevisiae deletion strains, locus YNL298W, strain CLA4, active compounds read low 0.984 | S. cerevisiae deletion strains, locus YNL307C, strain MCK1, active compounds read low 0.977 | S. cerevisiae deletion strains, locus YNL322C, strain KRE1 (second series), active compounds read low 0.985 | S. cerevisiae deletion strains, locus YNR049C, strain mso1, active compounds read low 1.01 | S. cerevisiae deletion strains, locus YNR052C, strain pop2, active compounds read low 0.979 | S. cerevisiae deletion strains, locus YOL012C, strain htz1 1.49 | S. cerevisiae deletion strains, locus YOL147C, strain pex11, active compounds read low 0.984 | S. cerevisiae deletion strains, locus YOR001W, strain rrp6, active compounds read low 0.99 | S. cerevisiae deletion strains, locus YOR061W, strain CKA2, active compounds read low 1.02 | S. cerevisiae deletion strains, locus YOR069W, strain VPS5, active compounds read low 1.01 | S. cerevisiae deletion strains, locus YOR070C, strain gyp1, active compounds read low 0.98 | S. cerevisiae deletion strains, locus YOR080W, strain dia2, active compounds read low 0.997 | S. cerevisiae deletion strains, locus YOR083W, strain WHI5 (second series), active compounds read low 1.04 | S. cerevisiae deletion strains, locus YOR083W, strain WHI5, active compounds read low 0.988 | S. cerevisiae deletion strains, locus YOR106W, strain vam3, active compounds read low 1.02 | S. cerevisiae deletion strains, locus YOR136W, strain idh2, active compounds read low 0.974 | S. cerevisiae deletion strains, locus YOR144C, strain elg1, active compounds read low 0.992 | S. cerevisiae deletion strains, locus YOR184W, strain ser1, active compounds read low 0.984 | S. cerevisiae deletion strains, locus YOR231W, strain MKK1, active compounds read low 1.08 | S. cerevisiae deletion strains, locus YOR265W, strain rbl2, active compounds read low 1 | S. cerevisiae deletion strains, locus YOR270C, strain vph1, active compounds read low 0.976 | S. cerevisiae deletion strains, locus YOR290C, strain snf2, active compounds read low 0.957 | S. cerevisiae deletion strains, locus YOR316C, strain cot1, active compounds read low 0.986 | S. cerevisiae deletion strains, locus YPL051W, strain arl3, active compounds read low 0.999 | S. cerevisiae deletion strains, locus YPL055C, strain LGE1, active compounds read low 1.02 | S. cerevisiae deletion strains, locus YPL078C, strain atp4, active compounds read low 1.02 | S. cerevisiae deletion strains, locus YPL106C, strain sse1, active compounds read low 0.968 | S. cerevisiae deletion strains, locus YPL240C, strain hsp82, active compounds read low 0.992 | S. cerevisiae deletion strains, locus YPL241C, strain CIN2, active compounds read low 1.01 and 0.983 | S. cerevisiae deletion strains, locus YPL256C, strain CLN2, active compounds read low 1.08 | S. cerevisiae deletion strains, locus YPR119W, strain clb2, active compounds read low 0.993 | S. cerevisiae deletion strains, locus YPR141C, strain kar3, active compounds read low 0.996 | S. cerevisiae deletion strains, locus YPR163C, strain tif3, active compounds read low 0.99 | S. cerevisiae deletion strains, locus YPR167C, strain met16, active compounds read low 0.991 | S. cerevisiae deletion strains, strain wtn01, active compounds read low 0.992 | S. cerevisiae strains, strain wild type, active compounds read low 1.03
